Assay outcomes (PubChem)
MRP reversal: compounds reversing MRP-mediated drug resistance; H69AR cells + 2 uM doxorubicin, CellTiter-Glo, 72 h; differential viability (reversal), % at 10 µM; 85,000 tested, 0.04% active; AID 602;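 active means viability drop by adding the cancer drug above about 55%, with treated viability meeting a 40% cutoff, limit read from the data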;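 further: viability without doxorubicin minus viability with 2 µM doxorubicin for each compound; larger differential means the compound sensitizes cells more to doxorubicin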
MRP1 act: activators of MRP-1; H69AR cells + doxorubicin, viability rescue, CellTiter-Glo; viability increase, % at 10 µM; 140,000 tested, 0.61% active;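 active means viability gain under doxorubicin at or above a set limit, the compound median plus 3 SD, cut at about 4.7% in these data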;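 further: MRP-1 overexpressing cells given doxorubicin 25 µM after compound pretreatment; 18-22 h compound pretreatment then 72 h with doxorubicin before readout; 0% = doxorubicin-only wells and 100% = vehicle-treated cells without doxorubicin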
Phagocytosis inh: macrophage phagocytosis inhibition; AID 1029; 110,000 tested, 0.07% active; inhibition, % at 5 µM; J774A.1 macrophage IgG-bead phagocytosis, imaging;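 active means inhibition above the mean of the plate negative controls plus 5 SD, cut at about 13% in these data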;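 further: phagocytic index as fraction of beads internalized from green versus red external bead signal; plate controls were DMSO negative control for no effect and cytochalasin-D positive control for full effect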
An asterisk follows results filed as active; . = no result given; + = active, no number; [ ] = dose if it differs, or a comment. Compounds with a hit are over-represented: about 0.69% of the library has one in this group of screens.

SMILES	MRP reversal	MRP1 act	Phagocytosis inh
Cc1cc(C)cc(NC(=O)c2oc3ccccc3c2COc2ccccc2)c1	.	5.2*	-2.0
CCc1nnc(NC(=O)C2Cc3ccccc3CN2S(=O)(=O)c2ccc(C)cc2)s1 (centres undefined)	-22.1	-1.3	.
O=c1/c(=C/c2cn(-c3ccccc3)nc2-c2ccc(F)cc2)sc2nc3ccccc3n12	.	-1.6	-1.2
O=C1c2cccc3cccc(c23)C(=O)N1c1cccnc1	-19.4	2.6	-1.7
Cc1noc(/C=C/N(C)C)c1S(=O)(=O)N1CCCC(C(=O)NCc2cccs2)C1 (centres undefined)	2.6	10.1*	-0.5
CCOC(=O)c1c(-c2cccc([N+](=O)[O-])c2)csc1NC(=O)C1CC1	.	-2.1	-3.6
N#Cc1c(-c2ccco2)nc(SCC(=O)Nc2ccc(S(N)(=O)=O)cc2)[nH]c1=O	.	2.9	0.2
O=C(NCCN1C(=O)S/C(=C/c2ccccc2)C1=O)C1CCCN1C(=O)c1cccs1 (centres undefined)	.	7.5*	-7.4
O=C(Cn1cnc2c(cnn2-c2ccccc2)c1=O)N1CCOCC1	-10.0	-2.4	-1.3
COc1ccc(OC)c(-c2cc(C(=O)Nc3c(C)nn(Cc4ccccc4Cl)c3C)no2)c1	2.7	5.5*	-1.5
COc1cccc(CN(C)C(=O)Nc2cccc(C(F)(F)F)c2)c1OC	.	1.7	0.1
CN(CCO)c1cc(N2CCN(C(=O)c3ccco3)CC2)c2nonc2c1[N+](=O)[O-]	.	-1.5	-9.8
Cc1ccc(N/N=C(\C#N)C(=N)N2CCOCC2)cc1	.	6.5*	-1.6
N#Cc1c(-c2ccccc2)nc(SCC(=O)Nc2ccccc2)[nH]c1=O	.	9.6*	-8.9
CCC(C)c1ccc(OCCCCN2CCOCC2)cc1 (centres undefined)	3.4	-2.4	0.0
COc1ccc(/C=N/Nc2nc(-c3ccc(Cl)cc3)cc(C(F)(F)F)n2)cc1OC	.	5.6*	-18.7
Cc1ccc(CCNC(=O)C2CCCN(S(=O)(=O)c3c(C)noc3/C=C/N(C)C)C2)cc1 (centres undefined)	-2.6	-1.0	.
O=C(NCc1ccccc1Cl)c1ccc(S(=O)(=O)Nc2cccc(C(F)(F)F)c2)cc1	.	-1.7	-12.8
Cc1cc(NC(=O)CSc2nc3ccccc3[nH]2)no1	5.8	-2.7	0.7
O=C(O)CCN1C(=O)CC(N2C(=O)/C(=C/c3ccc(Cl)cc3)SC2=S)C1=O (centres undefined)	.	8.0*	-8.7
Cn1nc([N+](=O)[O-])nc1N1CCOCC1	.	-0.2	-2.3
Cc1onc(-c2c(F)cccc2Cl)c1C(=O)NCC1COc2ccccc2O1 (centres undefined)	5.0	-0.4	16.2*[artifact]
C(=N\Nc1ccccc1)/c1ccc(N2CCOCC2)cc1	.	-0.7	.
CN(C(=S)NC(=O)c1ccc(Br)o1)c1ccccc1	.	-2.0	-3.6
CC(C)(C)NC(=O)NC(=O)COC(=O)c1cccc(S(=O)(=O)N2CCCCC2)c1	.	0.3	-5.5
SMILES	MRP reversal	MRP1 act	Phagocytosis inh
O=C(Nc1ccc(C2CC2(Cl)Cl)cc1)c1ccccc1Br (centres undefined)	.	11.4*	-1.5
C=CCNc1sc(C(=O)c2ccccc2)c(N)c1-c1nc2ccccc2s1	0.5	2.9	-0.6
CCNC(=O)/C(=C/c1ccco1)NC(=O)/C=C/c1ccccc1	.	-3.5	-1.2
Cc1ccc(S(=O)(=O)Oc2ccc(C3C4=C(CCCC4=O)N(CCC(=O)O)C4=C3C(=O)CCC4)cc2Cl)cc1	.	0.4	-4.6
O=C1C2CCCN2C(=O)N1CCCCN1CCN(CCO)CC1 (centres undefined)	.	1.9	1.3
CCn1c(CNC(=O)COc2ccc(C(C)C)cc2)nnc1SCC(=O)Nc1ccccc1F	.	-0.3	2.2
O=C1N/C(=N\N=C\c2ccccn2)SC1Cc1cccc(SC(F)F)c1 (centres undefined)	.	-0.8	.
Cc1ccc(NC(=O)CSc2ccc3nnc(CCNC(=O)c4ccccc4)n3n2)c(C)c1	.	-1.1	-12.2
Cc1cc(O)cc(O)c1C=NCc1ccco1	.	-0.9	-9.4
COc1ccccc1/C=N/NC(=O)CC(=O)NCc1cccnc1	.	-0.7	-11.8
Cc1ccc(C(=O)Oc2cc(-c3ccccc3)no2)cc1	-7.4	0.9	-0.5
Cn1ncc2c(NNC(=O)c3ccc(Cl)cc3Cl)ncnc21	.	1.6	-9.5
CCCCN(C(=O)Cc1cccs1)c1nnc(-c2cccnc2)s1	22.0	5.8*	.
Nc1nnc(SCc2ccccc2Cl)s1	9.0	0.2	7.2
CC(C)(C)c1nc(N2CCN(C(=O)c3ccco3)CC2)c2nnn(Cc3ccccc3)c2n1	-17.1	3.0	.
Cc1ccc(N(Cc2cc3cc(C)ccc3[nH]c2=O)S(=O)(=O)c2ccccc2)cc1	.	-1.5	-2.9
Cc1ccc(C2CC(=O)Oc3cc(O)ccc32)cc1 (centres undefined)	.	-1.0	.
CC1CN(c2nc3c(c(=O)n(Cc4ccc(Cl)cc4)c(=O)n3C)n2C)CC(C)O1 (centres undefined)	57.4*	-4.8	0.5
Nc1ccccc1SCc1cn2ccccc2n1	.	-0.5	-2.1
COc1ccc(/C=N/NC(=O)CN2CCSCC2)cc1C	.	-1.2	0.6
O=C1c2cccc3cccc(c23)C(=O)N1c1ccncc1	-10.7	5.7*	.
COC(=O)c1cc(Cl)c(NC(=O)c2cc3ccccc3o2)cc1OC	.	-5.4	.
COc1ccc(Nc2nnc(Cc3ccc(Cl)cc3)c(=O)[nH]2)c(OC)c1	2.4	7.0*	-2.5
N#C/C(=N\Nc1ccccc1)C(=N)N1CCOCC1	.	6.8*	-1.6
O=C(c1ccccc1Sc1c(Cl)cccc1[N+](=O)[O-])N1CCOCC1	.	-2.3	-1.6
SMILES	MRP reversal	MRP1 act	Phagocytosis inh
Cc1ccc(S(=O)(=O)N2CCN(CC(=O)N/N=C\C(Cl)=C\c3ccccc3)CC2)cc1	.	-0.1	-7.2
C=C(C)Cn1c(SCC#N)nc2ccccc2c1=O	24.1	0.2	-0.1
Cc1onc(-c2c(Cl)cccc2Cl)c1C(=O)NCC1CCCO1 (centres undefined)	15.8	-2.1	-4.8
Cc1cccc(NC(=O)CSc2nc(-c3ccccc3)c(C#N)c(=O)[nH]2)c1C	.	9.1*	.
Cn1c2c(c(=O)n(C)c1=O)C(C(F)(F)F)(C(F)(F)F)N=C(CCC1CCCCC1)N2	.	-4.8	-1.5
CCC(Sc1nccn1C)C(=O)Nc1cccc2ccccc12 (centres undefined)	-6.7	-0.4	.
COc1cccc(Nc2nc3ccccc3nc2-n2nc(C)cc2C)c1	-1.8	5.6*	0.5
O=C(c1ccco1)N1CCN(c2nc(C3CC3)nc3c2nnn3Cc2ccccc2Cl)CC1	-6.1	7.0*	.
Cc1ccc2nc(N(CCCN(C)C)C(=O)c3sc4ccccc4c3Cl)sc2c1	.	-2.5	-2.2
N#Cc1c(-c2ccccc2)nc(SCC(=O)N(c2ccccc2)c2ccccc2)[nH]c1=O	.	7.5*	-4.6
NNC(=O)c1cccc(COc2ccc3c(c2)CCC3)c1	.	-1.0	-3.2
Cc1ccc2[nH]c(=O)c(CN(C(=O)c3cccs3)c3ccccc3)cc2c1	.	-1.0	-0.5
CC(OC(=O)CN1C(=O)NC(C)(C)C1=O)C(=O)c1ccccc1 (centres undefined)	-9.5	1.4	-0.5
Fc1ccc(-c2csc(/C=C/c3ccc4c(c3)OCO4)n2)cc1	.	0.9	.
CCOC(=O)c1cnn(-c2ccccn2)c1N	0.1	7.5*	0.7
CCOC(=O)c1c(-c2cccc([N+](=O)[O-])c2)csc1NC(=O)C1CCCCC1	.	9.4*	.
